SMILES strings stand for the structures. Hit rate of the full screen: of about 220,000 compounds, about 2,000 (0.91%) were called active. Inconclusive results (about 2%) are left out. No stated cut-off is given here; in the data, inconclusive means inhibition above about 80% without an active follow-up result; inactive means below that; test concentration not stated here. These entries were drawn from the full list. Potency and affinity values are given separately.

Broadly, the inhibition is the relative decrease from the control value, in per cent.

The test is described as follows: M. tuberculosis H37Rv growth inhibitors, H37Rv strain (AID 1626).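 Further: bacteria incubated seven days before Alamar blue readout; 0% = bacteria only wells and 100% = bacteria with antibiotic wells.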 As to conditions: hits give high values, concentration not given here.
In the case of `CN(C)c1ccc(/C=N/N=C(N)N)cc1[N+](=O)[O-]`, the inhibition is -2.01% (inactive).
Regarding `O=c1c2cc(NC(=S)N3CCCC3)ccc2nc2n1CCCCC2`, the inhibition was 5.39% (inactive).
As for `O=C(O)C12C[C@H]3C[C@@H](C1)CC(n1ncc(N4CCN(c5ccccc5)CC4)c(Cl)c1=O)(C3)C2`, the inhibition was -7.44% (inactive).
On to `Cc1ccc(N=CC2=C(O)CC(c3ccco3)CC2=O)cc1` (stereo not given), for which the inhibition is -4.64% (inactive).
Regarding `CCc1ccc(N=CC2=C(O)CC(c3ccco3)CC2=O)cc1` (stereo not given), the inhibition is 81% (inactive).
As to `COC(=O)c1[nH]c2cccc(OC)c2c1NC(=O)CCN1CCC(C(N)=O)CC1`, the inhibition is -3.72% (inactive).
Turning to `O=C(O)c1ccc(-c2nc(-c3ccc(Cl)c(Cl)c3)cs2)cc1`, the inhibition was 8.4% (inactive).
To `O=C(O)c1ccc(-c2nc(-c3ccccc3)cs2)cc1` belongs -1.73% (inactive); to `CNC(=O)c1csc(-c2ccncc2)n1`, -3.82% (inactive); to `CNC(=O)c1csc(-c2ccc(C)cc2)n1`, -5.14% (inactive).
Consider `CC(C)OCCCNS(=O)(=O)c1ccc2c(c1)OCCO2`, for which the inhibition is 2.36% (inactive).
For `CN(C(=O)CO/N=C/c1ccc(OC(F)F)cc1)C1CCS(=O)(=O)C1` (stereo not given), the inhibition was 8.36% (inactive).
`CCOc1ccc(-c2cc(CCCC(=O)Nc3cc(OC)ccc3OC)no2)cc1`: the inhibition is 9.58% (inactive).
As to `CCOc1ccc(-c2cc(CCCC(=O)NCCC(C)C)no2)cc1`, the inhibition was -2.14% (inactive).
In the case of `CCOc1ccc(-c2cc(CCCC(=O)NCCc3ccccc3)no2)cc1`, the inhibition was 4.69% (inactive).
On to `CCOc1ccc(-c2cc(CCCC(=O)NCCCOC)no2)cc1`, for which the inhibition is 4.11% (inactive).
On to `C=CCNc1nc(-c2ccccn2)nnc1-c1ccccc1`, for which the inhibition was 37% (inactive).
`CN(C)c1nc(-c2ccccn2)nnc1-c1ccccc1`: the inhibition was 68% (inactive).
Take `Cc1ccn(C(=O)c2cc3c(C)nn(-c4ccccc4)c3s2)n1`: the inhibition is 10.1% (inactive).
Regarding `CC(C)(O)C(=O)NNC(=S)Nc1ccc(F)c(Cl)c1`, the inhibition was 14.7% (inactive).
Regarding `COC(=O)C1=C(SC)N(c2ccc(OC)cc2)C(c2ccccc2)CC1=O` (stereo not given), the inhibition was -3.65% (inactive).
On to `Cc1ccc(N2C(=O)C(CN3CCCC3)C2c2ccccc2)cc1` (stereo not given), for which the inhibition was 27.1% (inactive).
In the case of `COc1ccc(N2C(=O)C3CCCN3C2c2ccccc2F)cc1` (stereo not given), the inhibition is -5.95% (inactive).
As for `Cc1ccc(N2C(=O)C(CN(C)C)C2c2ccccc2)cc1` (stereo not given), the inhibition is -4.35% (inactive).
`O=C1c2ccccc2NC(c2ccc3c(c2)OCCO3)N1c1ccc2c(c1)OCCO2` (stereo not given): the inhibition was -7.93% (inactive).
Regarding `O=C(O)C1CC(=O)N(c2ccc3c(c2)OCCO3)C1` (stereo not given), the inhibition was 5.06% (inactive).
To `O=C(NN1CCOCC1)c1cc(-c2ccc(Br)cc2)nc2ccccc12` belongs 7.15% (inactive).
To `CC(=O)NCCC(=O)Nc1ccc(F)cc1C` belongs -1.47% (inactive); to `Cc1nn(-c2cccc([N+](=O)[O-])c2)c(N)c1-c1ccccc1`, 7.18% (inactive).
In the case of `COCCNc1nc(-c2ccc(OC)cc2)c(-c2ccc(OC)cc2)s1`, the inhibition is 15.7% (inactive).
As to `Cc1csc(Cn2c(CN(C)C)nc3ccccc3c2=O)n1`, the inhibition is 5.39% (inactive).
For `COc1cc([N+](=O)[O-])cc(CN2CCCCC2)c1O`, the inhibition was 2.21% (inactive).
With `O=C(CN1CCc2ccccc2C1)NC1CCCC1`, the inhibition was -13.6% (inactive).
To `CCC(=O)N(Cc1c(C)nn(-c2ccccc2)c1Cl)c1ccc(Cl)cc1` belongs 8.67% (inactive); to `CC(=O)N(Cc1c(C)nn(-c2ccccc2)c1Cl)c1ccc(Cl)cc1`, -13.6% (inactive).
As to `CCn1cc(C(=O)OCC(=O)c2ccc(Cl)cc2)c(=O)c2ccc(C)nc21`, the inhibition is -8.38% (inactive).
With `O=C1CC(c2ccc(F)cc2)Sc2nc(C34CC5CC(CC(C5)C3)C4)nn21` (stereo not given), the inhibition was 5.92% (inactive).
As to `Cc1ccc(SCn2nnc3ccccc3c2=O)c(C)c1`, the inhibition was -6.38% (inactive).
Regarding `COc1ccc2nc(/C=N/NC(=O)[C@@H]3CCCN3C(=O)OC(C)(C)C)ccc2c1`, the inhibition was -1.11% (inactive).
The figure for `O=C(NCc1nnc2n1CCCCC2)c1ccc(Cl)cc1Cl` is -8.85% (inactive).
In the case of `O=C(COc1ccc(Cl)cc1)Nc1nnc(-c2ccco2)o1`, the inhibition is 0.85% (inactive).
As for `CC(=O)Nc1ccc2c(c1)CCCC2`, the inhibition was 0.76% (inactive).
Regarding `O=C(COc1ccccc1)Nc1nnc(-c2ccccc2)o1`, the inhibition was 12.6% (inactive).
As to `CC(=O)Nc1cccc(-c2nnc(-c3ccccc3)o2)c1`, the inhibition was -12.3% (inactive).
The figure for `Clc1ccc(-c2nnc(NC3=NCCCCC3)o2)cc1` is -12.1% (inactive); for `CCN(CC)S(=O)(=O)c1ccc(N=N/C(C(C)=O)=C(/C)O)cc1` it is -10.5% (inactive).
For the molecule `Cc1c(C#N)c(N=CN(C)C)c(C(=O)c2ccc(Br)cc2)n1-c1ccc(Cl)cc1`, the inhibition is 1.78% (inactive).
Regarding `CCn1c(C)nc2cc(S(=O)(=O)N3CCCCC3)ccc21`, the inhibition was -10.8% (inactive).
The figure for `C=C1C(=O)O[C@@H]2C[C@@H](C)[C@H]3C=CC(=O)[C@]3(O)C[C@@H]12` is -7.5% (inactive); for `CC(=O)O[C@@H]1[C@H]2[C@@H](C[C@@H](C)[C@@H]3CCC(=O)[C@@]13C)OC(=O)[C@@H]2C` it is -3.15% (inactive); for `C=C1C(=O)O[C@H]2[C@H]1[C@H](OC(=O)CC(=O)O[C@@H]1C[C@@H](C)[C@@H]3C=CC(=O)[C@@]3(C)[C@H]3OC(=O)C(=C)[C@H]13)C[C@@H](C)[C@H]1C=CC(=O)[C@]12C` it is -7.78% (inactive).
Regarding `C[C@@H]1C[C@@H]2OC(=O)[C@]3(C)[C@H]2[C@@H](OC3(C)O)[C@]2(C)C(=O)C=C[C@H]12` (stereo not given in full), the inhibition is -4.34% (inactive).
To `CC(=O)O[C@@H]1[C@H]2[C@@H](C[C@@H](C)[C@@H]3C=CC(=O)[C@@]13C)OC(=O)[C@@H]2C` belongs -0.99% (inactive); to `COc1ccc(NC(=O)CCc2nc3ccccc3[nH]2)cc1`, -2.77% (inactive).
As for `CC(C)c1nc2c([nH]1)c(=O)n(C)c(=O)n2C`, the inhibition was -8.57% (inactive).
For `CCCc1cc(C(=O)Nc2cc(Br)ccc2O)no1`, the inhibition is 78.3% (inactive).
`CCCc1cc(C(=O)Nc2ccc(C(C)=O)cc2)no1`: the inhibition is 79.7% (inactive).
In the case of `CC(C)c1cc(C(=O)Nc2cc(Br)ccc2O)no1`, the inhibition is 43.5% (inactive).
Take `Cc1cc(C(=O)Nc2c(F)cc(F)cc2Br)no1`: the inhibition is 16.4% (inactive).
Regarding `CC(C)Cc1cc(C(=O)Nc2ccc(Br)cc2)no1`, the inhibition is 68.8% (inactive).
Consider `O=C(Nc1c(F)cc(F)cc1Br)c1cc(-c2ccc(O)cc2)on1`, for which the inhibition is 73.7% (inactive).
Consider `CCOC(=O)C1CCCN(C(=O)c2cccc(NC(=O)C(CC)CC)c2)C1` (stereo not given), for which the inhibition is -1.45% (inactive).
To `CCCCCOc1ccc(C)cc1CN(CCCl)CCCl` belongs 5.72% (inactive); to `CCOC(=O)CNc1c(N2CCN(c3ccccn3)CC2)c(=O)c1=O`, 0.74% (inactive).
The figure for `COCCn1c(C)cc(C(=O)COC(=O)c2ccc3c(c2)NC(=O)CS3)c1C` is 3.82% (inactive); for `N#C/C(=C\c1cn[nH]c1-c1ccc(Cl)cc1)C(=O)NC1CC1` it is 9.87% (inactive); for `CCOC(=O)COc1cc(=O)n(CC)c2ccccc12` it is 7.42% (inactive).
Consider `COc1ccc(/C=C/C(=O)Nc2cc(C)nn2-c2nc3ccccc3[nH]2)cc1`, for which the inhibition was 11.4% (inactive).
On to `Cc1cc(NC(=O)C2CCC2)n(-c2ccccn2)n1`, for which the inhibition is 2.03% (inactive).
The figure for `CCOC(=O)C(=O)Nc1cc(C)nn1-c1nc2ccccc2[nH]1` is -8.84% (inactive).
With `Cc1cc(NC(=O)/C=C/c2ccc(F)cc2)n(-c2nc3ccccc3[nH]2)n1`, the inhibition is 13.6% (inactive).
In the case of `COC(C[C@@H]1O[C@H]1[C@H](O)[C@@H](C)OCc1ccccc1)OC`, the inhibition is -4.16% (inactive).
Regarding `CCn1c2ccccc2c2nnc(NN)nc21`, the inhibition is -7.42% (inactive).
For the molecule `O=C(/C(C=Nc1cccc(C(F)(F)F)c1)=C(/O)c1ccco1)C(F)(F)F`, the inhibition was 0.06% (inactive).
On to `Cc1nn(C)c(C)c1NC(=O)CCl`, for which the inhibition was -7.2% (inactive).
On to `CCn1c(SCC(=O)N=Nc2c(O)[nH]c3ccccc23)nnc1-c1ccc(C(C)(C)C)cc1`, for which the inhibition is -1.76% (inactive).
With `Cc1[nH]c2ccc(F)cc2c1CCNC(=O)C1CCCCC1C(=O)OCC(F)(F)F` (stereo not given), the inhibition was 2.82% (inactive).
To `O=C(NCc1ccccc1)c1ccc(Br)cc1` belongs -2.09% (inactive).
The figure for `Cc1[nH]n(-c2ccccc2)c(=O)c1N=Nc1ccc2c(c1)OCCO2` is -5.08% (inactive); for `Cc1[nH]n(-c2ccccc2)c(=O)c1N=Nc1ccccc1` it is 3.96% (inactive); for `Cc1[nH]n(-c2ccccc2)c(=O)c1N=Nc1ccccc1O` it is 5.76% (inactive).
The figure for `Cc1ccccc1N=Nc1c(C)[nH]n(-c2ccccc2)c1=O` is -1.01% (inactive); for `Cc1nnc(NC(=O)CCSCCC(=O)Nc2nnc(C)s2)s1` it is 1.24% (inactive); for `COc1ccc(/C=C/C(=O)c2c(O)ccc3c(C)cc(=O)oc23)cc1` it is 17.2% (inactive).
With `O=C(COC(=O)c1ccccc1Cl)NCCC1=CCCCC1`, the inhibition was 4.94% (inactive).
As to `O=C(COC(=O)c1ccccc1O)NCCC1=CCCCC1`, the inhibition is 7.1% (inactive).
For `O=C(NCc1ccco1)C1CCN(Cc2ccc(F)cc2)CC1`, the inhibition is 1.23% (inactive).
The figure for `COc1ccc(CNC(=S)Nc2cc(C)ccc2C)cc1` is 4.83% (inactive); for `C=CCn1c(SCC(=O)N2CCc3ccccc3C2)nc2ccccc2c1=O` it is -0.56% (inactive).
With `O=C1CC(c2ccccc2Oc2cccc(Cl)c2)C(n2cncn2)C(=O)C1C1NCCc2ccccc21` (stereo not given), the inhibition was -9.29% (inactive).
As for `Cc1cc(C)c2c(n1)sc1c(N3CCN(CCO)CC3)ncnc12`, the inhibition was 18.8% (inactive).
For `Cc1cc(C)c2c(n1)sc1c(N3CCN(C)CC3)ncnc12`, the inhibition was 7.86% (inactive).
For the molecule `Cc1ccc(NC(=O)NCC2CCN(Cc3cccc(Cl)c3)CC2)c(Cl)c1`, the inhibition was 33.5% (inactive).
For `CCc1cccc(CN2CCC(CNC(=O)Nc3ccc(Cl)cc3)CC2)c1`, the inhibition was 0.84% (inactive).
In the case of `COCCn1c(COc2ccc(OC)cc2)nc2ccccc21`, the inhibition is 4.25% (inactive).

(Values after PubChem BioAssay AID1626 (SRMLSC, 2009).)
